Active and inactive are the calls of the source. Unless noted, how the calls were made is not given here.
Assays:
[1] = A549 cell viability effects, profiling panel, calcein-AM fluorescence, 48 h, basal (AID 1162); settings: higher = more signal; further: test concentration not given here
[2] = adipocyte viability effects, profiling panel, cell-based, 3T3-L1 adipocytes, calcein-AM fluorescence, 48 h, basal (AID 1163); settings: 3T3-L1 adipocytes viability, higher = more signal; further: test concentration not given here
[3] = HepG2 cell viability effects, profiling panel, calcein-AM fluorescence, 48 h, basal (AID 1164); settings: higher = more signal; further: test concentration not given here
[4] = MM1S cell viability effects, profiling panel, calcein-AM fluorescence, 48 h, basal (AID 1165); settings: higher = more signal;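 further: viability of MM1S multiple myeloma cells under basal unstimulated conditions; test concentration not given here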
[5] = basal RPMI8226 viability, no added stimulus, profiling panel, cell-based, calcein-AM fluorescence, 48 h, PK04 Diversity Set (AID 1166); settings: RPMI8226 myeloma viability, higher = more signal;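 further: cells grown under basal conditions without added stimulus; test concentration not given here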
[6] = basal HepG2 mitochondrial membrane potential changes, profiling panel, cell-based, JC-1 fluorescence, 24 h, 100 nL compound (AID 1167); settings: higher = more signal; further: test concentration not given here
[7] = basal 3T3-L1 adipocyte mitochondrial potential changes, profiling panel, cell-based, JC-1 fluorescence, 3T3-L1 adipocytes, 24 h, 100 nL compound (AID 1168); settings: JC-1 mitochondrial fluorescence, higher = more signal, called active from +8 up or from −8 down; further: test concentration not given here
[8] = basal RPMI8226 mitochondrial membrane potential changes, profiling panel, cell-based, JC-1 fluorescence, 24 h, 100 nL compound (AID 1169); settings: RPMI8226 myeloma, JC-1 mitochondrial potential fluorescence, higher = more signal; further: test concentration not given here
[9] = basal MM1S mitochondrial membrane potential changes, profiling panel, cell-based, JC-1 fluorescence, 24 h, 100 nL compound (AID 1170); settings: higher = more signal; further: test concentration not given here
[10] = A549 lung cancer cell viability effects, profiling panel, resazurin fluorescence, 24 h, PK04 Diversity Set (AID 1171); settings: higher = more signal, called active from +8 up or from −8 down; further: test concentration not given here
[11] = HepG2 liver cancer cell viability effects, profiling panel, resazurin fluorescence, 24 h, PK04 Diversity Set (AID 1172); settings: higher = more signal; further: test concentration not given here
[12] = basal S. cerevisiae growth modulation, no modifier, primary screen, OD600, strain BY4716, 24 h, basal condition (AID 1173); settings: OD600, 24 h, higher = more signal, called active from +8 up or from −8 down
[13] = MM1S myeloma cell viability, profiling panel, resazurin fluorescence, basal, 24 h, PK04 Diversity Set (AID 1174); settings: higher = more signal, called active from +8 up or from −8 down;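 further: MM1S multiple myeloma cell line; test concentration not given here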
[14] = target: Dihydroorotate dehydrogenase (quinone), mitochondrial (Plasmodium falciparum (isolate 3D7)) (UniProt Q08210); experiment: PfDHODH enzyme inhibitors, primary screen, biochemical, C-terminal His tag, absorbance 600 nm (AID 1175); settings: DCIP absorbance 600 nm, higher = more signal, called active from +8 up or from −8 down;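 further: recombinant parasite enzyme with a five histidine tag at its C terminus; test concentration not given here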
[15] = P. aeruginosa biofilm formation inhibitors, primary screen, strain PAO1, LB-PBS medium, absorbance 600 nm (AID 1176); further: test concentration not given here; settings: P. aeruginosa PAO1 growth/biofilm, A600, 12 h; higher = more signal
[16] = S. cerevisiae RM11-1a growth modifiers, primary screen, strain RM11-1a, OD600, basal, 24 h (AID 1177); settings: OD600, 24 h, higher = more signal, called active from +8 up or from −8 down;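 further: cultures grown under basal conditions with no added stressor; test concentration not given here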
[17] = E. coli acrAB mutant growth effects, primary screen, E. coli filamentation inducers, strain DRC39, OD650, 24 h (AID 1178); settings: higher = more signal, called active from +8 up or from −8 down;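 further: growth measured as culture turbidity by optical density at 650 nm; test concentration not given here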
[18] = E. coli acrAB mutant growth effects, primary screen, E. coli filamentation inducers, strain DRC39, OD650, 48 h (AID 1179);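 further: screen aims at cell division blockers that make cells filament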; settings: E. coli DRC39 delta-acrAB growth, higher = more signal, called active from +8 up or from −8 down
[19] = RPMI8226 myeloma cell viability, profiling panel, resazurin fluorescence, basal, 24 h, PK04 Diversity Set (AID 1180); settings: higher = more signal;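 further: RPMI8826 multiple myeloma cell line at 5000 cells per well; test concentration not given here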
[20] = target: E3 ubiquitin-protein ligase XIAP (Homo sapiens) (UniProt P98170); experiment: XIAP binders, primary screen, biophysical, small-molecule microarray, fluorescence 635 nm (AID 1181); settings: small-molecule microarray binding, higher = more signal;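 further: score merges 667 nm emission and signal to noise over triplicate slides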
Chain of E3 ubiquitin-protein ligase XIAP (Homo sapiens) (P98170 whole entry, looked up): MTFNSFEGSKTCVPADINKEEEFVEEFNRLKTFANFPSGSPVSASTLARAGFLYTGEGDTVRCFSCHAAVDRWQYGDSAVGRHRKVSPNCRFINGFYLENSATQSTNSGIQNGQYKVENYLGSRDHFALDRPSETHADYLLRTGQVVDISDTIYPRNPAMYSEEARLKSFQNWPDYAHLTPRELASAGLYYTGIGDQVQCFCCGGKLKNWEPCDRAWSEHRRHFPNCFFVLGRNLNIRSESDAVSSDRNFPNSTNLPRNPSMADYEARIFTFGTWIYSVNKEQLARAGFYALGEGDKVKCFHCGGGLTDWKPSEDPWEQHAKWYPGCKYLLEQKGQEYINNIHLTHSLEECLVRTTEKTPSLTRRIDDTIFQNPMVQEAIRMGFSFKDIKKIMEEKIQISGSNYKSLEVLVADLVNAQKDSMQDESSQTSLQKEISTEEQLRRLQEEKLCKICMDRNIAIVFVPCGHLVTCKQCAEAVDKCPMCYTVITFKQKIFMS

Chain of Dihydroorotate dehydrogenase (quinone), mitochondrial (Plasmodium falciparum (isolate 3D7)) (Q08210 whole entry, looked up): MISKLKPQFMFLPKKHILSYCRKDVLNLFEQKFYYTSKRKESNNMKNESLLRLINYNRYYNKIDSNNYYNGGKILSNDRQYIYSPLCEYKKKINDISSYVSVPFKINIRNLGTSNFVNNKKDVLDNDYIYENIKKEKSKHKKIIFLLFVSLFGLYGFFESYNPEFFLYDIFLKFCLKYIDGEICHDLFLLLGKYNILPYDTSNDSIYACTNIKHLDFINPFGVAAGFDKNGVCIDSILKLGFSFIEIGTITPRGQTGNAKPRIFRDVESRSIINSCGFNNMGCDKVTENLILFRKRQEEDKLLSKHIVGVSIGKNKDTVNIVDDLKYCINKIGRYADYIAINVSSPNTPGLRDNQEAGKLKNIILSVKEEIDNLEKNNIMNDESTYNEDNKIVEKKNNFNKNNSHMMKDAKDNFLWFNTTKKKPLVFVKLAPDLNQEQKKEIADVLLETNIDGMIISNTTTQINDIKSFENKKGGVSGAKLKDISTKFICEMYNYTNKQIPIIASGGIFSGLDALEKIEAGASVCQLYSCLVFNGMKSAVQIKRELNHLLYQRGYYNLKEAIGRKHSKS

Compound | z-score [1] | z-score [2] | z-score [3] | z-score [4] | z-score [5] | z-score [6] | z-score [7] | z-score [8] | z-score [9] | z-score [10] | z-score [11] | z-score [12] | z-score [13] | composite z-score [14] | z-score [15] | z-score [16] | z-score [17] | z-score [18] | z-score [19] | composite z-score [20]
COc1ccc([Si](C)(C)[C@H]2[C@H](CC(=O)N3Cc4ccccc4C[C@H]3CO)O[C@@]3(C(=O)N(C)c4c(Br)cc(C)cc43)[C@@H]2C)cc1 | -2.66 | 0.231 | -4.66 | -2.71 | -4.36 | -2.2 | 0.0243 (inactive) | -1.12 | -2.31 | -2.92 (inactive) | -4.15 | 0.915 (inactive) | -6.33 (inactive) | 0.973 (inactive) | 1.72 (inactive) | 3.17 (inactive) | -0.652 (inactive) | -0.984 (inactive) | -6.22 | -0.134
O=C1NC(=O)C2C1C=CC(C(O)c1ccc(B(O)O)cc1)N2Nc1ccc(Cl)cc1Cl (stereo not given) | -0.591 | -1.33 | -1.19 | -1.62 | -1.58 | -1.75 | -1.12 (inactive) | 0.482 | -0.682 | -0.616 (inactive) | -1.97 | -7.76 (inactive) | -1.19 (inactive) | -0.0575 (inactive) | 1.29 (inactive) | 1.48 (inactive) | 0.0436 (inactive) | -1.52 (inactive) | -1.78 | 0.0049
COc1ccc([Si](C)(C)[C@H]2[C@H](CCO)O[C@@]3(C(=O)N(Cc4cccc(N(C=O)c5ccccc5)c4)c4ccccc43)[C@@H]2C)cc1 | -0.533 | 0.441 | -3.83 | -1.18 | -4.23 | 1.01 | 0.549 (inactive) | -1.03 | -1.85 | -2.2 (inactive) | -1.85 | 1.27 (inactive) | -3.37 (inactive) | 0.105 (inactive) | 1.45 (inactive) | 4.32 (inactive) | 1.61 (inactive) | 1.41 (inactive) | -3.77 | 0.203
O=C1[C@@H]2[C@@H](CC(COc3ccccc3)=C([C@H](O)CCc3ccccc3)[C@@H]2CO)C(=O)N1Cc1ccccc1 | -0.137 | -0.331 | -1.32 | -3.23 | -3.48 | 0.325 | -0.0321 (inactive) | -1.04 | -1.33 | -0.833 (inactive) | -1.38 | -0.0733 (inactive) | -0.577 (inactive) | -2.37 (inactive) | 0.258 (inactive) | 1.47 (inactive) | 0.372 (inactive) | 0.203 (inactive) | -0.664 | 0.15
COCCOC(=O)N1C(=O)[C@@]2(c3cc(C#CCCO)ccc31)[C@H](c1ccc(OCCO)cc1)N1[C@H](c3ccccc3)[C@H](c3ccccc3)OC(=O)[C@H]1[C@@H]2C(=O)N1CCCCCCC1 | 0.139 | 0.005 | -0.584 | -0.993 | -1.03 | -0.437 | -2.09 (inactive) | 0.309 | -0.958 | -0.232 (inactive) | -0.21 | 0.532 (inactive) | -0.292 (inactive) | -0.0613 (inactive) | 1.68 (inactive) | 1.13 (inactive) | -0.442 (inactive) | -0.457 (inactive) | -0.621 | 0.152
COCCOC(=O)N1C(=O)[C@@]2(c3cc(C#CC4(O)CCCCCC4)ccc31)[C@H](c1ccc(O)cc1)N1[C@H](c3ccccc3)[C@H](c3ccccc3)OC(=O)[C@H]1[C@@H]2C(=O)N1CCCCCCC1 | 0.717 | -0.854 | 0.98 | -0.615 | -1.83 | -0.442 | -0.943 (inactive) | -1.01 | 0.0446 | -0.178 (inactive) | 0.0323 | -0.525 (inactive) | 0.341 (inactive) | -1.45 (inactive) | 1.19 (inactive) | 0.478 (inactive) | -0.298 (inactive) | 0.625 (inactive) | -0.196 | -0.0351
CCCC=C(CCC)[C@@H](NC(=O)OCC(C)C)c1ccc(C(=O)OC)cc1 | 0.732 | -0.196 | 0.0516 | 0.753 | 0.528 | -0.345 | -1.53 (inactive) | -0.0219 | -1.32 | 0.293 (inactive) | 1.78 | 0.463 (inactive) | 0.287 (inactive) | -0.456 (inactive) | 0.523 (inactive) | -0.578 (inactive) | 0.386 (inactive) | -0.0328 (inactive) | 0.754 | 0.0651
O=C(N1CCOCC1)[C@@]1(Cc2ccccc2)COC(c2ccc(OCCCO)cc2)=N1 | -0.114 | 0.893 | -0.985 | -1.6 | -0.907 | -1.12 | 0.0409 (inactive) | -0.856 | -0.095 | 0.628 (inactive) | -0.395 | -3.37 (inactive) | 0.13 (inactive) | -0.641 (inactive) | 0.565 (inactive) | -0.428 (inactive) | 1.26 (inactive) | 0.284 (inactive) | 1.15 | 0.081
C=CCC(OC(C)=O)[C@@H]1[C@@H](N(Cc2cc3ccccc3o2)C(=O)c2cccc3ccccc23)c2cc(OCCCO)ccc2N1C(=O)c1ccc2ccccc2n1 (stereo not given in full) | 0.375 | 0.756 | 0.601 | -1.14 | -2.01 | 2.42 | -0.961 (inactive) | -0.211 | -0.245 | -0.985 (inactive) | -1.01 | -0.711 (inactive) | -0.367 (inactive) | 0.364 (inactive) | 0.256 (inactive) | 0.202 (inactive) | 0.935 (inactive) | 0.207 (inactive) | -0.544 | -0.393

From PubChem BioAssay
